Assay [1] concerns the target Cellular tumor antigen p53 (Homo sapiens) (UniProt P04637). Briefly: TOX21_p53_BLA_p5_ratio: Tox21 HCT-116 p53 Agonism Beta-lactamase Assay, Ratio, Phase 5 (AID 2283599). An outline of the steps:
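HCT-116 cells carrying a p53-inducible beta-lactamase reporter were seeded at 4000 cells/well and dosed after 5 h with compound in DMSO (217-fold dilution). After 16 h at 37C, CCF4-AM substrate was added for 2 h, and the 460/530 nm emission ratio was scored as gain-of-signal versus DMSO.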

The target is the same in assay [2]. As to the kind of experiment: TOX21_p53_BLA_p4_ratio: Tox21 HCT-116 p53 Agonism Beta-lactamase Assay, Ratio, Phase 4 (AID 2283601). The essentials: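 HCT116 cells carrying an inducible beta-lactamase reporter were plated at 4000 cells/well, rested 5 h, then exposed to compounds in DMSO (217-fold dilution) for 16 h at 37C. CCF4-AM substrate was loaded 2 h at room temperature; 460/530 nm emission ratio scored gain-of-signal versus DMSO.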

Assay [3] in a line: Tanguay_ZF_120hpf_MORT_legacy: (Legacy) Oregon State University Tanguay Lab 120 Hour Post-fertilization zebrafish Assay for Mortality (AID 2283633). An outline of the steps: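 Dechorionated Tropical 5D wild-type zebrafish embryos, one per well from 6 hpf, static exposure in 0.64% DMSO at 28C until 120 hpf. Mortality scored as binary by brightfield microscopy at 24 and 120 hpf.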

Assay [4] in a line: Tanguay_ZF_120hpf_AXIS_legacy: (Legacy) Oregon State University Tanguay Lab 120 Hour Post-fertilization zebrafish Assay for Body Axis Malformation (AID 2283635).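 As to AC50: potency for an increased fraction of larvae scored with body axis malformation.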 An outline of the steps: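 Dechorionated wild-type Tropical 5D zebrafish embryos, one per well, statically exposed from 6 hpf to 120 hpf at 28C in 0.64% DMSO final. Body axis malformation scored present/absent by brightfield microscopy at 120 hpf; dead embryos excluded.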

The nature of assay [5]: Tanguay_ZF_120hpf_JAW_legacy: (Legacy) Oregon State University Tanguay Lab 120 Hour Post-fertilization zebrafish Assay for Jaw Malformation (AID 2283638).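 As to AC50: active means more embryos with jaw malformation than DMSO controls.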 An outline of the steps:
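Dechorionated Tropical 5D wild-type zebrafish embryos, one per well, exposed statically from 6 hpf to 120 hpf at 28C in 0.64% DMSO. Jaw malformation was scored by brightfield microscopy as present or absent. It was not scored in dead embryos.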

A short description of assay [6]: Tanguay_ZF_120hpf_OTIC_legacy: (Legacy) Oregon State University Tanguay Lab 120 Hour Post-fertilization zebrafish Assay for Otic Vesicle Malformation (AID 2283639). The essentials:
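Brightfield scoring at 120 hpf, binary present/absent; DMSO negative control, 5uM trimethyltin chloride positive control. Static exposure at 28C, final DMSO 0.64% (vol/vol). Dead embryos not scored for malformation.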

Assay [7] is described as follows: Tanguay_ZF_120hpf_PE_legacy: (Legacy) Oregon State University Tanguay Lab 120 Hour Post-fertilization zebrafish Assay for Pericardial Edema (AID 2283640).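 As to AC50: potency for increased incidence of pericardial edema versus DMSO baseline.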 The essentials: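 Tropical 5D wild-type zebrafish embryos were statically exposed until 120 hpf at 28C, with 0.64% DMSO final. Pericardial edema was scored by brightfield as present or absent; endpoints were not scored in dead embryos.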

Assay [8] is described as follows: Tanguay_ZF_120hpf_PFIN_legacy: (Legacy) Oregon State University Tanguay Lab 120 Hour Post-fertilization zebrafish Assay for Pectoral Fin Malformation (AID 2283648).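 Also: each larva judged yes or no for fin defect by brightfield with dead larvae skipped.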 An outline of the steps: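 Scoring of pectoral fin malformation was binary, made at 120 hpf on larvae exposed statically from 6 hpf after enzymatic chorion removal. Activity was fitted upward relative to DMSO controls at 0.64% (vol/vol).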

Assay [9] in a line: Tanguay_ZF_120hpf_CFIN_legacy: (Legacy) Oregon State University Tanguay Lab 120 Hour Post-fertilization zebrafish Assay for Caudal Fin Malformation (AID 2283649). The essentials: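 Dechorionated Tropical 5D wild-type embryos, one per well from 6 hpf, static exposure to 120 hpf at 28C in 0.64% DMSO. Caudal fin malformation scored by brightfield as present/absent; not scored in dead embryos.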

Assay [10] in a line: Tanguay_ZF_120hpf_PIG_legacy: (Legacy) Oregon State University Tanguay Lab 120 Hour Post-fertilization zebrafish Assay for Pigmentation Malformation (AID 2283650). The essentials: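 Endpoint is incidence of abnormal pigmentation at 120 hpf in dechorionated 5D zebrafish exposed singly from 6 hpf at 28C, DMSO vehicle at 0.64%. Embryos dying by 24 or 120 hpf are excluded from scoring.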

Assay [11] is described as follows: Tanguay_ZF_120hpf_CIRC_legacy: (Legacy) Oregon State University Tanguay Lab 120 Hour Post-fertilization zebrafish Assay for Circulatory Malformation (AID 2283651). The essentials:
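Static exposure, 6–120 hpf, 28C, sealed and dark; one dechorionated 5D embryo/well; DMSO 0.64% v/v final. Binary circulation endpoint by brightfield; dead embryos not scored.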

Assay [12] is described as follows: Tanguay_ZF_120hpf_SWIM_legacy: (Legacy) Oregon State University Tanguay Lab 120 Hour Post-fertilization zebrafish Assay for Swim Bladder Malformation (AID 2283654).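 Also: swim bladder malformation in each larva scored yes or no under brightfield.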 An outline of the steps:
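Static waterborne exposure of single dechorionated Tropical 5D zebrafish embryos, 6–120 hpf, 28C, 0.64% DMSO final. Read-out: swim bladder malformation, present/absent, relative to DMSO negative control; trimethyltin chloride 5uM served as positive control.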

A short description of assay [13]: Tanguay_ZF_120hpf_TRUN_legacy: (Legacy) Oregon State University Tanguay Lab 120 Hour Post-fertilization zebrafish Assay for Truncated Body (AID 2283655). An outline of the steps: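 Dechorionated Tropical 5D wild-type embryos placed singly from 6 hpf and statically exposed to 120 hpf at 28C, final DMSO 0.64%. Truncated body scored as present/absent by brightfield; not scored in dead embryos.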

Assay [14] is described as follows: Tanguay_ZF_120hpf_NC_legacy: (Legacy) Oregon State University Tanguay Lab 120 Hour Post-fertilization zebrafish Assay for Notochord and Tail Malformation (AID 2283656). The essentials: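 Binary notochord-distortion calls, made by brightfield inspection, form the read-out; activity is fitted in the positive direction against DMSO. Exposure ran statically from 6 to 120 hpf at 28C with 0.64% DMSO.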

Assay [15] can be described thus: Tanguay_ZF_120hpf_YSE_legacy: (Legacy) Oregon State University Tanguay Lab 120 Hour Post-fertilization zebrafish Assay for Yolk Sac Edema (AID 2283634). The essentials: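 Dechorionated Tropical 5D wild-type zebrafish embryos were exposed statically, one per well, from 6 to 120 hpf at 28C in 0.64% DMSO. Yolk sac edema was scored present/absent by brightfield at 120 hpf, and dead embryos were excluded.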

Assay [16] in a line: TOX21_p53_BLA_p5_viability: Viability Assessment in the Tox21 HCT-116 p53 Agonism Beta-lactamase Assay, Phase 5 (AID 2283600). The essentials: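 Decreased CellTiter-Glo luminescence denotes lost viability. Exposure: 16 h at 37C, 5% CO2, with compounds from DMSO stocks diluted 217-fold in wells of 4000 cells.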
Read-out in assay [17]: kallikrein-3 (KLK3), KLK3 (gene 354)
As to the kind of experiment: LTEA_HepaRG_KLK3: Life Technologies and Expression Analysis (LTEA) Assay for kallikrein-3 (KLK3) using HepaRG (AID 2283652; active = hit-call score of the fitted dose curve at least 0.9, where 1 is the maximum; inactive = score below 0.9). As to conditions: mRNA level, 48 h; actives raise or lower the signal. The essentials:
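KLK3 transcript levels were measured by TaqMan qRT-PCR with normalisation to three housekeeping genes. HepaRG cultures received chemicals for 48 h at up to 100 uM (half-log, 8 points, 0.5% DMSO vehicle), fitted in both directions against DMSO.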

Read-out in assay [18]: solute carrier (SLC22A6), SLC22A6 (gene 9356)
As to the kind of experiment: LTEA_HepaRG_SLC22A6: Life Technologies and Expression Analysis (LTEA) Assay for solute carrier (SLC22A6) using HepaRG (AID 2283653; active = hit-call score of the fitted dose curve at least 0.9, where 1 is the maximum; inactive = score below 0.9). As to conditions: mRNA level, 48 h; actives raise or lower the signal. An outline of the steps:
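Differentiated HepaRG cells exposed 48 h in serum-free induction medium to 8 half-log concentrations, top 100 uM, in 0.5% DMSO; SLC22A6 mRNA by Fluidigm qRT-PCR normalized to ACTB, GAPDH, POLR2A, fitted bidirectionally versus DMSO.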

Read-out in assay [19]: solute carrier (SLC10A1), SLC10A1 (gene 6554)
Briefly: LTEA_HepaRG_SLC10A1: Life Technologies and Expression Analysis (LTEA) Assay for solute carrier (SLC10A1) using HepaRG (AID 2283657; active = hit-call score of the fitted dose curve at least 0.9, where 1 is the maximum; inactive = score below 0.9). As to conditions: mRNA level, 48 h; actives raise or lower the signal. The essentials:
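Cryopreserved HepaRG cells are thawed, plated and cultured 48 h; medium is then switched to serum-free induction medium and chemicals added (8 points, max 100 uM, 0.5% DMSO). After 48 h, RNA is isolated and SLC10A1 quantified by qRT-PCR.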

Read-out in assay [20]: matrix metalloproteinase-1 (MMP1), MMP1 (gene 4312)
As to the kind of experiment: LTEA_HepaRG_MMP1: Life Technologies and Expression Analysis (LTEA) Assay for matrix metalloproteinase-1 (MMP1) using HepaRG (AID 2283658; active = hit-call score of the fitted dose curve at least 0.9, where 1 is the maximum; inactive = score below 0.9). The conditions noted are these: mRNA level, 48 h; actives raise or lower the signal. An outline of the steps:
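Differentiated human HepaRG cells, 48 h post-plating in serum-free induction medium, were exposed 48 h to eight half-log concentrations topping at 100 uM in 0.5% DMSO, duplicate. MMP1 mRNA measured by Fluidigm TaqMan qRT-PCR, normalized to ACTB, GAPDH, POLR2A; bidirectional fits versus DMSO.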

Molecules are shown by their SMILES. Inconclusive results are not listed. The source made the active and inactive calls. The calls were made as follows, unless noted: active = hit-call score of the fitted dose curve at least 0.9, where 1 is the maximum; inconclusive = response in the unintended direction; inactive = score below 0.9.

For 14 molecules, outcome and AC50 results are on record in PubChem BioAssay (EPA / NIEHS).

One may read the AC50 as the concentration giving half of the maximal activity seen.

Chain of Cellular tumor antigen p53 (Homo sapiens) (P04637 whole entry, looked up): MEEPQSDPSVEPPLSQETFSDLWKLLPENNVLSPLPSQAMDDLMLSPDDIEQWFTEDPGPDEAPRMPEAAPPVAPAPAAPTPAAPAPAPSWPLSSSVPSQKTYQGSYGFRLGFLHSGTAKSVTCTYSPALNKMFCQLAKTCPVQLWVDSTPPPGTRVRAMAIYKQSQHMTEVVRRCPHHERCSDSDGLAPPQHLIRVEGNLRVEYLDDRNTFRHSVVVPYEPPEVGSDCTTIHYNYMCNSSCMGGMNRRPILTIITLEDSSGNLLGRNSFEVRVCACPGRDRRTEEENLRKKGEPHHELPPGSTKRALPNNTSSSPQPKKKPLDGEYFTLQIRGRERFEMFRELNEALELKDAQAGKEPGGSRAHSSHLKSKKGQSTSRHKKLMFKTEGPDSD

With `CCOP(OCC)OCC`, the result in [1] and in assay [2] was inactive.
Regarding `CCC(=O)C(CC(C)N(C)C)(c1ccccc1)c1ccccc1` (stereo not drawn), the result in assay [1], in [2], in [3], in [6], in [8] and in [9] was inactive. Besides, the molecule was classed as inactive in assay [10], in assay [11], in assay [12], in assay [13] and in assay [14]. Besides, the concentration at half-maximal activity (AC50) in [4] is 31.3 µM (active); in [5], 34.4 µM (active); in [7], 7.24 µM (active).
With `Cl/C=C\C[N+]12CN3CN(CN(C3)C1)C2`, the outcome in assay [1] and in assay [2] was inactive.
Regarding `COP(=S)(OC)Oc1cc(Cl)c(Br)cc1Cl`, the result in assay [1] was inactive. Also, in [2], the half-maximal activity concentration (AC50) is 79.6 µM (active).
Take `CCCCC(CC)CO[N+](=O)[O-]` (stereo not drawn): the result in assay [2] was inactive.
As to `CC(C)(OO)c1ccccc1`, the outcome in [1], in assay [2], in [3], in [15], in [4] and in assay [5] was inactive. Besides, the molecule was classed as inactive in [6], in [7], in assay [8], in assay [9], in assay [10] and in [11]. For the same molecule, the molecule was called inactive in assay [12] and in assay [13].
For `NN=C(N)N`, the result in assay [1] and in [2] was inactive.
Take `NC(=O)O`: the outcome in assay [1], in assay [16], in assay [2], in [3], in assay [15] and in assay [5] was inactive. The molecule was classed as inactive in assay [7], in assay [9], in [11], in [17], in assay [18] and in assay [12]. Further, the call in assay [13], in assay [14], in [19] and in assay [20] was inactive.
Consider `COP(=S)(OC)Oc1c(Cl)cc(C)cc1Cl`, for which the outcome in [1] and in [2] was inactive.
Take `CCCCOCCOC(C)=O`: the outcome in [1] and in assay [2] was inactive.
As for `O=c1[nH]c(=O)[nH]c(=O)[nH]1`, the outcome in [1], in [2], in [3], in [15], in [4] and in assay [5] was inactive. The molecule was called inactive in assay [6], in assay [7], in assay [8], in assay [10], in assay [11] and in assay [13]. Moreover, the outcome in assay [14] was inactive.
Regarding `O=C(Cc1ccccc1)c1ccccc1`, the outcome in assay [1] and in assay [2] was inactive.
On to `CCC(C)c1cccc(C(C)CC)c1O` (stereo not drawn), for which the result in assay [1] and in assay [2] was inactive.
As to `Cc1ccccc1N`, the result in assay [1], in assay [16], in assay [2], in [3], in [15] and in assay [5] was inactive. For the same molecule, the result in [7], in assay [8], in [9], in assay [10], in assay [11] and in assay [12] was inactive. Besides, the outcome in assay [13] and in assay [14] was inactive.
